The whole screen tested about 370,000 compounds, of which about 5,400 (1.5%) were called active. The sample holds actives, similar compounds and a random draw of the others, so the mix is not that of the screen. A number with no mark means an inactive call.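 Rule for the calls: active = activation above the mean of all tested compounds plus 3 SD (cut at about 5.5% in these data); inactive = the rest.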
Test system: DAF-12 nuclear receptor (Haemonchus contortus)
Experiment: H. contortus DAF-12 nuclear receptor activators, primary screen, cell-based, luminescence, HEK293, lit1-tk-luc reporter (AID 652067);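 note: 100% = response to 3 µM Δ7-dafachronic acid high control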
Settings: HEK293 hcDAF-12 lit1-tk-luc reporter, at 6.8 µM, hits give high values, 0% DMSO, 100% Δ7-dafachronic acid

Compound | activation
CN(C)Cc1cn(-c2ccc(-c3noc4c3C(=O)N(CC(=O)N3CCOCC3)CC4)cc2)nn1 | 2.44%
COC(=O)C1=C(C)N(Cc2ccc(C(F)(F)F)cc2)C(=NCc2ccccc2)NC1c1ccccc1C(F)(F)F (stereo not drawn) | 0.56%
COC(=O)c1cc2c(c3c4cc(F)ccc4n(S(=O)(=O)c4ccccc4)c13)C(=O)N(Cc1ccccc1OC)C2 | 0.96%
C[C@@H](NC(=O)c1ccccc1OCC(=O)Nc1ccc(I)cc1)C(=O)N(C)Cc1ccccc1 | -0.3%
CSCCC(NC(=O)c1ccco1)C(=O)Nc1cc(C)ccn1 (stereo not drawn) | 5.45%
O=[N+]([O-])c1cc(Br)c(O)c(/C=N/Nc2nc3ccccc3s2)c1 | 5.75% (active)
Cc1sc2nc(SCC(=O)c3ccc(O)c(O)c3)n(Cc3ccco3)c(=O)c2c1C | -0.45%
COC(=O)c1cc(S(=O)(=O)N2CCN(C(=O)C3CCCO3)CC2)cn1C (stereo not drawn) | 2.12%
COC(=O)C1=C(C)N(Cc2ccc(F)cc2)C(=S)NC1c1cccc(Cl)c1 (stereo not drawn) | -0.58%
CN(C(N)=NC(=O)/C=C/c1ccccc1)C(C#Cc1ccccc1)Cc1ccccc1 (stereo not drawn) | -0.54%
CC1CC(C)CN(CCCNC(=O)Cn2ncc3c([nH]c4ccccc43)c2=O)C1 (stereo not drawn) | 6.07% (active)
C[n+]1ccccc1C1CCCC/C1=N\Nc1ccc([N+](=O)[O-])cc1[N+](=O)[O-] (stereo not drawn) | 6% (active)
Cc1ccccc1NC(=O)N1CCCC1C(=O)NCc1ccccc1 (stereo not drawn) | 0.56%
COC(=O)[C@]12C[C@H](CC(=O)NCCc3ccccc3OC)C(=O)N(Cc3ccco3)C1=C[C@H](C(C)C)O[C@@H]2C1CC1 | -3.62%
COC(=O)[C@]12C[C@H](CC(=O)NCCC(C)C)C(=O)N(CCc3ccc(OC)c(OC)c3)C1=C[C@H](C(C)(C)C)O[C@@H]2C | -0.99%
CC(NC(=O)C(=O)N/N=C/c1ccc(Cl)cc1)c1ccccc1 (stereo not drawn) | -1.03%
CCOC(=O)c1cn[nH]c1NC(=S)Nc1ccccc1 | 7.58% (active)
O=C(c1cc(-c2ccc(O)cc2)on1)N1CCOCC1 | 6.07% (active)
CC(=O)N1CCCN(C2=Nc3ccccc3Sc3ccccc32)CC1 | -0.4%
COC1=NC2=NCCN2C(OC)=N1 | 0.26%

Compound | activation
COC1=C[C@H](C(=O)NCCNC(C)=O)[C@H](C)[C@@H](c2ccccc2)CC1=O | -2.16%
Cc1ccc(NC(=O)c2cc(C)nn2-c2ccccc2)c(C)c1 | -2.18%
CCOC(=O)c1c(NC(=S)SC)sc(C(=O)N2CCc3ccccc3C2)c1C | -0.42%
CCOC(=O)[C@]12CCCCC/C=C\1N(Cc1ccc(OC)cc1)C(=O)[C@H]2CC(=O)NCc1ccc(C)o1 | -1.63%
CCCCN(C)C(=O)C1CCN(Cc2ccccn2)CC1 | -1.01%
Cc1cc(O)cc(O)c1C(=O)Cc1cnn(-c2ccccc2)c1 | -1.81%
COc1ccc(C2COC(=O)C2=N)c(NC(=O)c2ccccc2)c1 (stereo not drawn) | 8.16% (active)
O=C(Nc1ccc2c(c1)OCCO2)C1c2ccccc2OCC(=O)N1Cc1ccccn1 (stereo not drawn) | 2.69%
COc1cc(NC(=O)C2CCCN(S(=O)(=O)c3ccc(C(C)(C)C)cc3)C2)cc(OC)c1 (stereo not drawn) | -1.6%
Cn1c(NCc2cccnc2)nc2cc(-c3ccc(F)cc3)sc2c1=O | -0.57%
O=C(NNC(=O)c1cc(S(=O)(=O)N2CCCCC2)ccc1Cl)c1ccccc1O | 1.49%
COC(=O)[C@]12C[C@H](CC(=O)NCc3cccc4ccccc34)C(=O)N(CCc3ccc(OC)c(OC)c3)C1=C[C@H](C1CCCC1)O[C@@H]2C | -3.52%
CCCS(=O)(=O)Nc1c(C(=O)O)[nH]c2ccccc12 | 3.5%
O=C(O)c1ccccc1CSc1nc2ccccc2s1 | 8.09% (active)
Cc1ccnc(NC(=O)C(C)N2C(=O)c3ccccc3C2=O)c1 (stereo not drawn) | -0.09%
Cc1nc(NC(=O)C(C)(C)C)sc1[N+](=O)[O-] | -0.38%
COc1ccc(-n2nnnc2-c2nc3ccccc3s2)cc1 | 9.22% (active)
Nc1ncnc2c1ncn2C1OC(CO)CC1O (stereo not drawn) | -1.72%
COC(=O)c1c(-c2ccc(OC)cc2)c2c(c3c4ccccc4n(S(=O)(=O)c4ccc(C)cc4)c13)C(=O)N(C)C2 | 1.29%
COc1cccc(-n2nc(C(=O)N3CCN(Cc4ccccc4)CC3)c3ccccc3c2=O)c1 | -2.27%

Compound | activation
COc1ccc(S(=O)(=O)NCCc2cc3ccc(C)c(C)c3[nH]c2=O)cc1 | -0.62%
CC(CCN1CCC(C(O)(c2ccccc2)c2ccccc2)CC1)Oc1ccc([N+](=O)[O-])cc1Cl (stereo not drawn) | 6.54% (active)
CC(c1ccc(N)cc1)c1cn(C)c2ccccc12 (stereo not drawn) | -2.32%
O=[N+]([O-])c1ccc2c(c1)C(O)n1nc(-c3ccccc3)nc1S2 (stereo not drawn) | 0.58%
CCS(=O)(=O)c1cc([N+](=O)[O-])c(Sc2ccccc2N)s1 | 7.01% (active)
CCOc1ccccc1NC(=O)c1cccnc1 | -0.55%
COc1ccc(C2Nc3ccccc3C(=O)N2Cc2cccs2)cc1COc1c(C)cccc1C (stereo not drawn) | -0.71%
c1ccc(-n2ncc3c(N4CCCC4)ncnc32)cc1 | 6.43% (active)
Cc1cccc(N2Cc3ccccc3C2=NC(=O)c2ccc(Cl)nc2)c1 | 5.83% (active)
Cc1nc(CNc2ncnc3ccc(-c4ccc5c(c4)OCO5)cc23)cs1 | -1.68%
O=C(NCCCN1CCOCC1)c1cc(-c2ccccc2F)no1 | -0.99%
COc1cccc(NC(=O)COC(=O)c2ccc3ccccc3n2)c1 | 4.16%
Cc1cc(N)n2nc(-c3ccc(C(C)(C)C)cc3)cc2n1 | 17.7% (active)
Cc1ccc(NNC(=O)C2CCC2)cc1C | 2.28%
CC(C)CC(=O)Nc1ccc(Cc2ccncc2)cc1 | 0.36%
O=C(NCc1ccccc1)[C@H]1CCCN1C(=O)[C@H]1CCCN1C(=O)c1cc(F)cc(F)c1 | 0.44%
Nc1nc2c(ncn2[C@@H]2O[C@H](C(=O)N[C@@H](Cc3ccccc3)C(=O)NCc3ccccc3)[C@@H](O)[C@H]2O)c(=O)[nH]1 | 1.55%
CCc1nc(N2CCN(C(C)=O)CC2)c2c3c(sc2n1)CCCC3 | 0.85%

Source: PubChem BioAssay AID652067 (The Scripps Research Institute Molecular Screening Center, 2013)
